Compound activity: PubChem, National Center for Advancing Translational Sciences (NCATS)
In the library only some 4.7% were active in any assay of this set; here they are far more common.
TRHR enhancer: allosteric enhancers of human TRH receptor | TRHR cells, fluo-8 calcium fluorescence, EC20 TRH enhancement | P34981 | 360,000 tested, 0.66% active | enhancement, % at 2 µM | AID 493056; in the data active means enhancement above about 30%; further: 0% is about no effect
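TRHR-expressing cells loaded with fluo-8 calcium dye were read kinetically (ex 480/em 530) during compound addition, then stimulated with an EC20 of TRH (10 nM final). Enhancement of the Gq-mediated intracellular calcium response was scored.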
TRHR ag: TRH receptor (human) agonism; P34981; TRHR cells, calcium flux fluo-8, FDSS agonist mode; activation, % at 2 µM; 360,000 tested, 0.18% active; AID 493084; further: 0% is about no effect
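In this calcium-flux screen, cells bearing human TRHR are dye-loaded with fluo-8, baselined for 10 cycles, then exposed to library compounds; positive kinetic calcium responses during the agonist phase mark hits, with TRH as control.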
D1 PAM: human D1 dopamine receptor positive modulation; P21728; HEK293 TREx D1 cells, calcium flux, dopamine EC20 potentiation; potentiation, % at 10 µM; 360,000 tested, 0.036% active; AID 504651; in the data active means potentiation above about 30%; further: 0% is about no effect
Target sequence (P21728 whole entry, looked up): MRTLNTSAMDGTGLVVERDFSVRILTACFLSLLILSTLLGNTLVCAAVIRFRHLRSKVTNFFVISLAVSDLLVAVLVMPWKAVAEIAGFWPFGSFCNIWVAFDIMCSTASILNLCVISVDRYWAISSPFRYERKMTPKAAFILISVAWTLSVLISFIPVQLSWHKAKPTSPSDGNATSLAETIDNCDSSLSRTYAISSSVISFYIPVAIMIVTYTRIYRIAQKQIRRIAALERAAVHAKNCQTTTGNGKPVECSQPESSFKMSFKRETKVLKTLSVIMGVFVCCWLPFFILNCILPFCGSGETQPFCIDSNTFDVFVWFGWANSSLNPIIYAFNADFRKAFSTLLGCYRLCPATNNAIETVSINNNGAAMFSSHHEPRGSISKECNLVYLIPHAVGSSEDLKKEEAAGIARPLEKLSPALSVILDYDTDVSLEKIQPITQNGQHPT
D1 ag: agonists of human D1 dopamine receptor | P21728 | HEK293 T-REx D1 cells, calcium flux, agonist mode | activation, % at 2 µM | 360,000 tested, 1% active | AID 504660; further: 0% is about no effect
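Agonism was scored from calcium flux recorded over 180 s (1 read/s) after pintool compound addition, following a 10-cycle baseline. Cells were inducible force-coupled HEK293 TREx D1, plated overnight at 30 C and loaded with no-wash calcium dye.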
D1 antag: blocks dopamine activation of the human D1 receptor. P21728. HEK293 TREx D1 cells, calcium flux, dopamine EC80; active compounds read low. activity change, negative = inhibition, % at 10 µM. 360,000 tested, 3.2% active; in the data active means activity change below about -30%; further: on the % scale 0 is the no-effect control and ±100 the full control effect
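Kinetic fluorescence of a calcium dye serves as the read-out. D1-expressing Hek293 Trex cells, induced overnight at 30 C, are exposed to compound for 180 s before an EC80 dopamine addition, then read 180 s further.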
Numbers without * were called inactive. Unless noted, no stated cut-off is given here; in the data, active means activation above about 30%; inactive means the rest.

What do the screens show for `Cn1c(=O)n(C)c2cc(N3CCOCC3)c(NC(=O)c3ccc(C(C)(C)C)cc3)cc21`?
TRHR enhancer: 2; TRHR ag: 0; D1 PAM: -1; D1 ag: 1; D1 antag: 3

How did Nc1cc(S(=O)(=O)N2CCOCC2)ccc1Oc1cccc(Br)c1 do in these assays?
TRHR enhancer: -3; TRHR ag: 0; D1 PAM: -11; D1 ag: 12; D1 antag: -44*

Results for COc1ccc(-c2cnc(C)o2)cc1S(=O)(=O)Nc1ccc(F)cc1F ?
TRHR enhancer: -5; TRHR ag: -1; D1 PAM: 0; D1 ag: 2; D1 antag: 19

Results for Cc1ccsc1CN(C(=O)COc1cccc(C)c1C)C1CCS(=O)(=O)C1 (stereo not drawn) ?
TRHR enhancer: 0; TRHR ag: 0; D1 PAM: 0; D1 ag: 6; D1 antag: -8

What do the screens show for `Cc1ccccc1NS(=O)(=O)c1ccc2[nH]cc(C(=O)NC(C)c3ccccc3)c(=O)c2c1` (stereo not drawn)?
TRHR enhancer: 1; TRHR ag: 1; D1 PAM: -2; D1 ag: 7; D1 antag: -43*

What do the screens show for `O=C(O)C1CC(=O)N(Cc2ccccc2)C1` (stereo not drawn)?
TRHR enhancer: 5; TRHR ag: 2; D1 PAM: -12; D1 ag: 1; D1 antag: -22

What do the screens show for `O=C(NCCCn1ccnc1)/C(=C/c1ccc(Cl)cc1)NC(=O)c1ccccc1`?
TRHR enhancer: -2; TRHR ag: -1; D1 ag: 2; D1 antag: 6

What do the screens show for `O=C(Nc1ccc(F)cc1)Nc1nnc(-c2ccccc2)o1`?
TRHR enhancer: 0; TRHR ag: 0; D1 PAM: 1; D1 ag: 2; D1 antag: -1

What do the screens show for `COc1cc2c(cc1OC)C(c1cccs1)N(C(=O)C(C)C)CC2` (stereo not drawn)?
TRHR enhancer: -4; TRHR ag: -1; D1 PAM: -11; D1 ag: -1; D1 antag: -78*

What do the screens show for `COc1ccc2cc1Oc1ccc(cc1)CC1c3c(cc(OC)c4c3Oc3cc5c(cc3O4)CCNC5C2)CCN1C` (stereo not drawn)?
TRHR enhancer: 1; TRHR ag: -1; D1 PAM: -12; D1 ag: 5; D1 antag: -41*

Results for Cc1ccc(S(=O)(=O)N2CCN(C(=O)COC(=O)/C=C/c3ccc(F)cc3)CC2)c(C)c1 ?
TRHR enhancer: -6; TRHR ag: 0; D1 PAM: -2; D1 ag: 7; D1 antag: -38*

Results for CCOc1ccc(NC(=O)Nc2cnccn2)cc1 ?
TRHR enhancer: 36*; TRHR ag: 0; D1 PAM: -11; D1 ag: -2; D1 antag: -3

What do the screens show for `CC1CCCCN1S(=O)(=O)Cc1ccccc1Cl` (stereo not drawn)?
TRHR enhancer: -4; TRHR ag: 0; D1 PAM: -12; D1 ag: 0; D1 antag: -87*

Results for CCOC(=O)c1ccc(NS(=O)(=O)c2cc(-c3onc(C)c3C)ccc2C)cc1 ?
TRHR enhancer: 7; TRHR ag: 0; D1 PAM: -1; D1 ag: 0; D1 antag: 6

Results for Cc1ccc(C(=O)c2cn(Cc3ccc(F)cc3)c3nc(C)ccc3c2=O)cc1 ?
TRHR enhancer: 13; TRHR ag: -2; D1 PAM: 1; D1 ag: 14; D1 antag: 25

How did CCCCCNC(=O)c1cc(S(=O)(=O)N2CCCCC2)ccc1F do in these assays?
TRHR enhancer: -5; TRHR ag: -1; D1 PAM: -2; D1 ag: 2; D1 antag: -62*

What do the screens show for `COc1ccc(CCC(=O)OCC(=O)Nc2c(C)nn(-c3ccccc3)c2C)cc1`?
TRHR enhancer: 6; TRHR ag: 0; D1 PAM: 0; D1 ag: 0; D1 antag: 17

How did Cc1ccccc1CNC(=O)c1ccc2c(c1)N(Cc1ccccc1)CCS2 do in these assays?
TRHR enhancer: 0; TRHR ag: 0; D1 PAM: -4; D1 ag: -1; D1 antag: 0

How did COC(=O)C1=C(C)Nc2ncnn2C1c1ccc(OCc2ccccc2)cc1 (stereo not drawn) do in these assays?
TRHR enhancer: -8; TRHR ag: 0; D1 PAM: -5; D1 ag: 4; D1 antag: -38*

Results for Cc1ccc(CNC(=O)c2sc3nc(-c4ccccc4)cn3c2C)cc1 ?
TRHR enhancer: -2; TRHR ag: 1; D1 PAM: -5; D1 ag: 1; D1 antag: -6

What do the screens show for `Cc1cccc(C(=O)NC(=S)NNC(=O)c2cccs2)c1`?
TRHR enhancer: -10; TRHR ag: 42*; D1 PAM: -5; D1 ag: 213*; D1 antag: -18

What do the screens show for `Cc1ccc(CNc2ncnc3c2cnn3-c2ccccc2)cc1`?
TRHR enhancer: -4; TRHR ag: 0; D1 PAM: 2; D1 ag: 53*; D1 antag: 60

Results for CSc1nncc(/C(C)=N\Nc2ccccc2)n1 ?
TRHR enhancer: 28; TRHR ag: -1; D1 PAM: -4; D1 ag: 0; D1 antag: -37*

Results for Cc1sc(N/N=C/c2cccnc2)nc1-c1ccc(Cl)cc1 ?
TRHR enhancer: 3; TRHR ag: 0; D1 PAM: -10; D1 ag: -1; D1 antag: -33*

Results for O=C(Nc1ccc(-c2nc3cc(Cl)ccc3c(=O)o2)cc1)c1ccco1 ?
TRHR enhancer: 8; TRHR ag: 0; D1 PAM: -9; D1 ag: 1; D1 antag: -32*

Results for C[N+](C)(C)CCOc1ccc([N+](=O)[O-])cc1 ?
TRHR enhancer: -1; TRHR ag: 0; D1 PAM: 0; D1 ag: 3; D1 antag: -31*

What do the screens show for `C=C1CCC[C@]2(C)C[C@H]3OC(=O)C(CNC(C)CCCC(C)C)[C@H]3CC12` (stereo partly drawn)?
TRHR enhancer: 23; TRHR ag: 0; D1 PAM: -7; D1 ag: 15; D1 antag: 17

How did O=C(NNC(=O)C1CCCC1)c1ccccc1F do in these assays?
TRHR enhancer: 35*; TRHR ag: -1; D1 PAM: -6; D1 ag: 1; D1 antag: -13

Results for COc1ccc(NC(=O)C2CCN(S(=O)(=O)c3c(C)noc3/C=C/c3ccco3)CC2)cc1 ?
TRHR enhancer: 0; TRHR ag: 1; D1 PAM: 3; D1 ag: 1; D1 antag: -11

What do the screens show for `CC(=O)Nc1ccc(C(=O)/C=C/c2ccco2)cc1`?
TRHR enhancer: -3; TRHR ag: 0; D1 PAM: -5; D1 ag: 3; D1 antag: -77*
